Laboratory results taken from PubChem BioAssay AID504773 (Broad Institute, 2011).
Results with a measured potency or affinity are listed apart. Calls of active or inactive are those of the source.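 Rule for the calls: active = polarization signal falls with dose and the fitted half-maximal concentration is at or below ten times the sample's top valid dose; inconclusive = flat curve at 30 to 70% inhibition, or poor fit; inactive = signal rises, flat within 30%, or potency beyond limit.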

What follows are compounds tested against Golgi-associated PDZ and coiled-coil motif-containing protein (Homo sapiens) (UniProt Q9HD26) (assay: CAL PDZ peptide-binding inhibitors, dose response, biochemical, fluorescence polarization, Cerulean-tagged CAL PDZ, cherry-picks (AID 504773)). Conditions: 1 h; series mostly up to 50 µM.

outcome, inactive:
COc1ccccc1Oc1coc2cc(OC(=O)N3CCOCC3)ccc2c1=O, COC(=O)N/N=C/c1sc(N2CCCCC2)nc1-c1cccs1, Cc1cc(C)c(S(=O)(=O)NCc2ccc3c(c2)OCO3)c(C)c1, CCOC(=O)/C(N=Nc1ccc2c(c1)OCO2)=C(\C)O, O=C(CCC(=O)N1CCN(c2ccccc2F)CC1)N1CCN(c2ccccc2)CC1, Cc1ccccc1N1CCN(S(=O)(=O)c2ccccc2)CC1, CS(=O)(=O)c1ccc2nc(NC(=O)CN3C(=O)C4CC=CCC4C3=O)sc2c1 (centres undefined), Cc1c(C(=O)OCC(=O)NC(=O)NC2CCCCC2)cccc1[N+](=O)[O-], CCC(C)(C)NC(=O)CSc1nc(Cc2ccccc2)nc2ccccc12, Cc1cc(NC(=O)CSc2nnc(-c3ccccc3)c(-c3ccccc3)n2)no1, O=C1CN(C(=O)CC2C(=O)NCCN2Cc2ccccc2C(F)(F)F)CCN1 (centres undefined), COn1c(SCc2ccccc2)nc2ccccc2c1=O, CN(Cc1nccn1C)C(=O)c1cc(COc2ccc3ncccc3c2)on1, CC(=O)N1N=C(c2ccccc2)CC1c1ccccc1 (centres undefined), O=C(NCCCn1ccnc1)c1ccccc1F, O=C(NCc1cccs1)c1cccn2c(=O)c3sccc3nc12, COc1cc(Br)c(C(=O)c2nccc3cc(OC)c(OC)cc23)cc1OC, N#Cc1ccc(CC(=O)c2ccccc2)[nH]c1=O, COc1ccc(CSc2ncnc3sccc23)cc1F
